Measured values: PMC5540273 (PLoS ONE, 2017)

System: CDKL1
Conditions: concentration: 1 μM, replicates: in singlicate; n = 1
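Note: KINOMEscan kinase panel screen.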

| SMILES | %Inh |
| --- | --- |
| CCNc1nccc(-c2c(-c3ccc(F)cc3)ncn2C2CCN(C)CC2)n1 | 30% |
| COC(=O)Nc1nc2cc(Oc3ccc(NC(=O)Nc4cccc(SC)c4)cc3)ccc2[nH]1.Cl [GW697999] | 21% |
| Fc1cc(Cl)ccc1Nc1ccnc2cc(-c3ccc(CN4CCOCC4)o3)ccc12 [GW560109] | 0% |
| NCCC(NC(=O)c1cc(Br)c(-c2ccnc3[nH]ccc23)s1)c1ccccc1.O=C(O)C(F)(F)F.O=C(O)C(F)(F)F (stereo not shown) [GSK1307810] | 2% |
| Cc1ccc(O)cc1Nc1ccnc2cc(-c3ccc(CN4CCCCC4)o3)ccc12 [GW557777] | 7% |
| CCn1cnc2c(NCc3ccccc3)ncnc21 [SKF-96418] | 13% |
| CN(c1ccc(F)c(NC(=O)c2cccc(OC(C)(C)C#N)c2Cl)c1)c1ccc2nc(NC(=O)C3CC3)sc2n1 | 0% |
| Cn1cc(-c2ccc3c(c2)CCN3C(=O)Cc2cc(F)cc(F)c2F)c2c(N)ncnc21 [GSK2634140] | 8% |
| CN(C)c1ncnc2nc[nH]c12 [SKF-31736] | 23% |
| O=C(O)C(F)(F)F.O=c1[nH]ccc2nc(N[C@@H]3CCNC3)nc(Nc3ccc4c(c3)S(=O)(=O)CC4)c12 [GSK2181306] | 40% |
| Cn1cc(-c2cnc(N)c3c(-c4ccc5c(c4)CCN5C(=O)Cc4ccccc4)csc23)cn1 [GSK2593074] | 9% |
| Cc1ccc(NC(=O)c2ccc(Cl)c(Cl)c2)cc1-c1ccc(C(=O)Nc2ccncc2)cc1 [GSK1398460] | 1% |

System: CDKL2
Conditions: concentration: 1 μM, replicates: in singlicate; n = 1

| SMILES | %Inh |
| --- | --- |
| N#CC1(c2cccc(C(=O)Nc3cccc(Oc4ccc5nc(NC(=O)C6CC6)sc5n4)c3)c2)CC1 | 95.8% |
| Cc1ccc(C)c(NC(=O)Nc2ccc(C)c(-c3ccc(C(=O)Nc4ccncc4)cc3)c2)c1 [GSK1398473] | 42% |
| O=C(Nc1n[nH]c2nc(-c3ccccc3O)ccc12)C1CC1 [SB-711880] | 98.5% |
| CCn1c(-c2nonc2N)nc2c(-c3ccccc3)ncc(OCCCN)c21.O=C(O)C(F)(F)F.O=C(O)C(F)(F)F [GSK260205] | 31% |
| Cl.Cl.NC(CNC(=O)c1cc(Br)c(-c2ccnc3[nH]ccc23)s1)c1ccccc1 (stereo not shown) [GSK1322949] | 26% |
| CCOc1nccc(-c2c(-c3ccc(F)cc3)ncn2C2CCNCC2)n1 [SB-249175] | 0% |
| COc1cccc2c(-c3ccncc3)c(-c3ccc(F)cc3)nn12 [GW468513] | 38% |
| CC(C)c1nc(-c2cccc(NS(=O)(=O)c3c(F)cccc3F)c2)c(-c2ccnc(Nc3ccc(N4CCOCC4)nc3)n2)s1.Cl [GSK1723980] | 98.9% |
| O=C(Nc1n[nH]c2cc(-c3cccs3)ccc12)C1CC1 [SB-731284] | 98.1% |
| Cc1ccc(NC(=O)c2cccc(N3CCCCC3)c2)cc1-c1ccc(C(=O)NCC2CC2)cc1 [GSK1917008] | 16% |
| Cl.O=C(Nc1ccc(Oc2ccc3[nH]c(NC(=O)c4ccco4)nc3c2)cc1)Nc1cc(C(F)(F)F)ccc1F [GW683134] | 85% |
| Cn1cc(-c2ccc3c(c2)CCN3C(=O)Cc2cc(F)cc(C(F)(F)F)c2)c2c(N)ncnc21 [GSK2635225] | 24% |
| COc1cc(Nc2nccc(N3CCC(NS(=O)(=O)c4ccc(NC(C)=O)cc4)CC3)n2)cc(OC)c1OC [GSK1379825] | 24% |
| O=C1NC(=O)C(c2ccccc2Cl)=C1Nc1cccc(Cl)c1 [SB-342409] | 11% |
| Cc1cc(-c2ccnc(Nc3cccc(C#N)c3)n2)cc(C)c1O [GSK1440913] | 89% |
| CC(C)NCC(Cc1ccccc1)NC(=O)c1cc(Br)c(-c2ccnc3[nH]ccc23)s1.Cl.Cl (stereo not shown) [GSK1383281] | 11% |
| Nc1ncc(-c2ccc3nccc(-c4ccncc4)c3c2)cc1S(=O)(=O)N1CCCCC1 [GSK1693850] | 27% |
| COc1cc(Nc2ccnc3cc(-c4ccncc4)ccc23)cc(OC)c1OC.Cl [GW494610] | 8% |
| COC(=O)Nc1nc2ccc(Oc3ccc(NC(=O)Nc4cc(C(F)(F)F)ccc4F)cc3)cc2[nH]1.Cl [GW654607] | 96.7% |

| SMILES | %Inh |
| --- | --- |
| c1ccc(Oc2ccc(Nc3ccnc4cc(-c5ccc(CN6CCCCC6)o5)ccc34)cc2)nc1 [GW567143] | 12% |
| COc1cccc(CC(=O)N2CCc3cc(-c4cn(C)c5ncnc(N)c45)ccc32)c1 [GSK2608899] | 4% |
| COc1ccc(C)c(Nc2ccnc(Nc3ccc(-c4cnc[nH]4)cc3)n2)c1.Cl [GW784041] | 0% |
| CCNC(=O)/C=C/c1n[nH]c2cc(Sc3ccccc3C(=O)NC)ccc12 | 26% |
| Cl.N#CCc1ccc(Nc2nccc(Nc3ccc(Oc4ccccc4)cc3)n2)cc1 [GW639905] | 55% |
| CC(=O)Nc1cn2nc(Oc3cccc(NC(=O)c4cccc(C(F)(F)F)c4)c3)ccc2n1 | 44% |
| CCNc1nccc(-c2c(-c3ccc(F)cc3)ncn2C2CCN(C)CC2)n1 | 0% |
| COC(=O)Nc1nc2cc(Oc3ccc(NC(=O)Nc4cccc(SC)c4)cc3)ccc2[nH]1.Cl [GW697999] | 86% |
| Fc1cc(Cl)ccc1Nc1ccnc2cc(-c3ccc(CN4CCOCC4)o3)ccc12 [GW560109] | 58% |
| NCCC(NC(=O)c1cc(Br)c(-c2ccnc3[nH]ccc23)s1)c1ccccc1.O=C(O)C(F)(F)F.O=C(O)C(F)(F)F (stereo not shown) [GSK1307810] | 0% |
| Cc1ccc(O)cc1Nc1ccnc2cc(-c3ccc(CN4CCCCC4)o3)ccc12 [GW557777] | 0% |
| CCn1cnc2c(NCc3ccccc3)ncnc21 [SKF-96418] | 10% |
| CN(c1ccc(F)c(NC(=O)c2cccc(OC(C)(C)C#N)c2Cl)c1)c1ccc2nc(NC(=O)C3CC3)sc2n1 | 27% |
| Cn1cc(-c2ccc3c(c2)CCN3C(=O)Cc2cc(F)cc(F)c2F)c2c(N)ncnc21 [GSK2634140] | 29% |
| CN(C)c1ncnc2nc[nH]c12 [SKF-31736] | 4% |
| O=C(O)C(F)(F)F.O=c1[nH]ccc2nc(N[C@@H]3CCNC3)nc(Nc3ccc4c(c3)S(=O)(=O)CC4)c12 [GSK2181306] | 44% |
| Cn1cc(-c2cnc(N)c3c(-c4ccc5c(c4)CCN5C(=O)Cc4ccccc4)csc23)cn1 [GSK2593074] | 0% |
| Cc1ccc(NC(=O)c2ccc(Cl)c(Cl)c2)cc1-c1ccc(C(=O)Nc2ccncc2)cc1 [GSK1398460] | 13% |
